Only some compounds are listed: those with a hit (about 3% of all), similar ones and a draw of the others.
KKLEB tox – cytotoxicity in KKLEB CF airway cells, primary screen, cytotoxicity control for CF NF-kB inhibitor project, cell-based, uHTS, fluorescence assay plates; AID 602141, 2011; KKLEB CF airway cells viability, ATPlite luminescence, overnight; stronger effect = lower value; cells stimulated with P. aeruginosa culture filtrate; 360,000 compounds, 0.36% hits; activity change (cytotoxicity), % at 5 µM;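 active means corrected activity change at or below -50% at 5 µM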
TRPM1 prom inh – inhibitors of MITF-dependent TRPM1 promoter reporter, primary screen, cell-based, SK-MEL-5, single point, luciferase. 330,000 compounds, 0.83% hits. SK-MEL-5 TRPM1 promoter luciferase, 24 h. inhibition, % at 12.5 µM;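 active means mean inhibition across replicates of 60% or more, whatever share of single replicates reaches that level; inconclusive means some that reach 60%, reason not given; inactive means mean inhibition across replicates below 60%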
HIF-2a inh – HIF-2a reporter inhibitors, primary screen, luminescence, 786-0 RCC cells; 360,000 compounds, 0.72% hits; 786-0 RCC cells HIF-2a reporter, luciferase luminescence, overnight; inhibition, % at 18.8 µM;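 active means inhibition of the luminescence signal of 40% or more relative to plate controls, in a single-dose primary screen at 18.75 µM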
CF NFkB inh – inhibitors of PAF-induced NF-kB signaling, primary screen, cell-based, GFP fluorescence, uHTS. 360,000 compounds, 0.86% hits. KKLEB NF-kB-GFP reporter, GFP fluorescence overnight. inhibition, % at 5 µM;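 active means at least 50% inhibition at 5 µM, scaled per plate between neutral and stimulator controls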;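 further: PAF is a Pseudomonas aeruginosa culture filtrate used as stimulus; plate controls were PAF-stimulated DMSO wells for no effect and unstimulated DMSO wells for full effect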
Peg3 prom inh – Peg3 promoter-driven luciferase inhibitors, primary screen, cell-based, HeLa, luciferase luminescence; AID 588405, 2011; HeLa PEG-Prom luciferase reporter, overnight; 360,000 compounds, 1.7% hits; inhibition, % at 20 µM;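 active means inhibition of at least 50% at 20 µM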
LMP1 NFkB inh – EBV LMP1-driven NF-kappaB luciferase reporter inhibitors, primary screen, cell-based, luminescence, single point; LMP1-induced NF-kappaB luciferase reporter cells; inhibition, % at 12.5 µM; 350,000 compounds, 0.69% hits; AID 504558, 2011; in the data active means inhibition above about 41%; inconclusive means no clear call, values can overlap the other calls;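 further: 0% = neutral control wells and 100% = reference inhibitor control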
Mdm2-MdmX confirm – retested Mdm2-MdmX interaction blockers, confirmation, cell-based, luminescence, single concentration, set 2 | shares compounds with HIF-2a inh | SaOS-2 split-luciferase Mdm2/MdmX complementation | 740 compounds, 99% hits | AID 504601, 2011 | inhibition, % at 8 µM;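 active means mean inhibition of the luminescence signal across two replicates at or above 26 percent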
HIF-2a conf – HIF-2a reporter inhibitor retest, confirmation, luminescence, 786-0 RCC cells; shares compounds with HIF-2a inh; HIF-2a luciferase reporter luminescence, overnight; inhibition, % at 18.8 µM; 1,800 compounds, 56% hits; AID 651580, 2012;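 active means mean inhibition across four replicates of at least 40 percent at the single tested concentration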
HIF-1a cs – HIF-1a luciferase reporter signal reduction – MiaPaCa-2 cells, single concentration, counter-screen for HIF-2a inhibitor project, confirmation; shares compounds with HIF-2a inh; MiaPaCa-2 HIF-1a luciferase reporter, desferoxamine, overnight; inhibition, % at 18.8 µM; 1,800 compounds, 72% hits; AID 651589, 2012;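 active means mean inhibition of the reporter signal across four replicates at the single tested dose of 50% or more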
* = called active by the depositor.

Results for COc1ccc(C(=O)c2c(C(F)(F)F)oc3c2C(=O)c2ccccc2C3=O)cc1 ?
KKLEB tox: -83*; TRPM1 prom inh: 105*; HIF-2a inh: 27; CF NFkB inh: 88*; Peg3 prom inh: 99*; LMP1 NFkB inh: 85*; Mdm2-MdmX confirm: 97*

What do the screens show for `COc1ccccc1S(=O)(=O)N[C@@H]1CC[C@@H](CCn2cc(C3CC3)nn2)O[C@@H]1CO`?
HIF-2a inh: 3

Results for O=C1NC(=O)C2(CCCC2)N1 ?
KKLEB tox: 16; TRPM1 prom inh: -1; HIF-2a inh: -3; CF NFkB inh: -12; Peg3 prom inh: 3; LMP1 NFkB inh: 3

Results for CC(=O)Nc1cccc(-c2cnc(N)c(C(=O)c3cccnc3)n2)c1 ?
KKLEB tox: -8; TRPM1 prom inh: 44; HIF-2a inh: 41*; CF NFkB inh: 75*; Peg3 prom inh: 71*; LMP1 NFkB inh: 49*; Mdm2-MdmX confirm: 102*

Results for CCN(c1ccccc1)S(=O)(=O)c1ccc(NC(=O)c2nc(S(C)(=O)=O)ncc2Cl)cc1 ?
KKLEB tox: -101*; TRPM1 prom inh: 100*; HIF-2a inh: 92*; CF NFkB inh: 102*; Peg3 prom inh: 108*; LMP1 NFkB inh: 2; Mdm2-MdmX confirm: 102*

What do the screens show for `OC[C@@H]1CN(Cc2ccc(Cl)cc2)C[C@H](n2cnc3c(N4CCCC4)ncnc32)O1`?
KKLEB tox: 10; HIF-2a inh: 0; CF NFkB inh: -17; Peg3 prom inh: 11

Results for O=C(Nc1cccc(Cl)c1)c1cc(N=Nc2ccc([N+](=O)[O-])cc2Cl)ccc1O ?
KKLEB tox: -32; TRPM1 prom inh: 41; HIF-2a inh: -84; CF NFkB inh: 76*; Peg3 prom inh: 79*; LMP1 NFkB inh: 3; Mdm2-MdmX confirm: 95*

Results for O=C(c1ccccc1Cl)N1CCNCC1 ?
KKLEB tox: -4; TRPM1 prom inh: 0; HIF-2a inh: 10; CF NFkB inh: 0; Peg3 prom inh: 6; LMP1 NFkB inh: 2

Results for Cc1ccc(CN2C(=O)c3ccccc3C2c2nnnn2C(C)C)cc1 (configuration not stated) ?
HIF-2a inh: -11

What do the screens show for `CC[C@]12c3[nH]c4cc(CCC(=O)N(C)C)ccc4c3CCN1C(=O)[C@@H](CC(=O)NC/C=C(\C)CCC=C(C)C)C[C@@H]2C(=O)N1CCN(C(=O)C2CC2)CC1`?
KKLEB tox: 14; TRPM1 prom inh: 25; HIF-2a inh: -1; CF NFkB inh: -42; Peg3 prom inh: 5; LMP1 NFkB inh: 7

How did N#Cc1c(N)nc(Sc2ccc(Cl)cc2)c(C#N)c1-c1ccccc1Cl do in these assays?
KKLEB tox: -16; TRPM1 prom inh: 37; HIF-2a inh: 47*; CF NFkB inh: 46; Peg3 prom inh: 52*; LMP1 NFkB inh: 9; HIF-2a conf: 16; HIF-1a cs: 45

How did O=C(O)c1ccc(C=C(c2nc3ccccc3s2)c2nc3ccccc3s2)cc1 do in these assays?
KKLEB tox: -15; TRPM1 prom inh: 13; HIF-2a inh: 50*; CF NFkB inh: 30; Peg3 prom inh: 19; LMP1 NFkB inh: 6; HIF-2a conf: 52*; HIF-1a cs: 92*

Results for O=C1C(=C(I)I)c2ccccc2-c2ccccc21 ?
KKLEB tox: -100*; TRPM1 prom inh: 99*; HIF-2a inh: 93*; CF NFkB inh: 82*; Peg3 prom inh: 104*; LMP1 NFkB inh: 12; HIF-2a conf: 96*; HIF-1a cs: 103*

What do the screens show for `CCOC(=O)/C=c1/s/c(=C/c2ccccc2OC)c(=O)n1CC(=O)N1CCOCC1`?
KKLEB tox: -10; TRPM1 prom inh: 0; HIF-2a inh: -6; CF NFkB inh: -13; Peg3 prom inh: 24; LMP1 NFkB inh: -2

How did COC1(OC)C(/C=C/c2ccc(C)cc2)C(C#N)(C#N)C1(OC)OC (configuration not stated) do in these assays?
KKLEB tox: -11; TRPM1 prom inh: 28; HIF-2a inh: 43*; CF NFkB inh: 19; Peg3 prom inh: 22; LMP1 NFkB inh: 3; HIF-2a conf: 7; HIF-1a cs: 65*

How did CC(=O)c1ccc(N2CCC(C)CC2)c(F)c1 do in these assays?
KKLEB tox: -6; TRPM1 prom inh: -41; HIF-2a inh: 10; CF NFkB inh: 18; Peg3 prom inh: -25; LMP1 NFkB inh: 1

How did O=C(Nc1ccc(Cl)cc1)c1cc2c(cc1O)[nH]c1ccccc12 do in these assays?
KKLEB tox: -63*; TRPM1 prom inh: 3; HIF-2a inh: -75; CF NFkB inh: 67*; Peg3 prom inh: 54*; LMP1 NFkB inh: 17; Mdm2-MdmX confirm: 102*

What do the screens show for `CCCCC[C@@H](C)N1C[C@@H](COCc2ccccc2)Oc2cc(N3CCC[C@@H]3CO)ccc2S1(=O)=O`?
HIF-2a inh: 6

Results for COc1cc(/C=C(/C#N)c2nc3ccccc3[nH]2)ccc1OCC(=O)Nc1ccccc1C(C)C ?
KKLEB tox: 5; TRPM1 prom inh: -4; HIF-2a inh: -11; CF NFkB inh: 0; Peg3 prom inh: 5; LMP1 NFkB inh: 0; Mdm2-MdmX confirm: 101*

Results for CC(=O)Nc1ccc(OS(=O)(=O)c2c(C)cc(C)cc2C)cc1 ?
KKLEB tox: -8; TRPM1 prom inh: -9; HIF-2a inh: 50*; CF NFkB inh: 8; Peg3 prom inh: 31; LMP1 NFkB inh: -14; HIF-2a conf: 55*; HIF-1a cs: 7

Screening results deposited in PubChem by several laboratories.
